These results are taken from PubChem BioAssay AID1851 (National Center for Advancing Translational Sciences (NCATS), 2009).

About 5,700 (36%) of roughly 16,000 compounds were called active. Another 24% or so got no clear call; they are omitted. The call rests on the fitted dose curve; in most records, active means well fitted curve in the direction sought with a large enough effect; inconclusive means small, poorly fitted or top-dose-only effect, or effect the other way; inactive means no such curve, though single readings can be large or run the other way. This is one part of the list.
On the % scale 0 is the no-effect control and ±100 the full control effect.

Cytochrome P450 1A2 (Homo sapiens), sequence (P05177 whole entry, looked up): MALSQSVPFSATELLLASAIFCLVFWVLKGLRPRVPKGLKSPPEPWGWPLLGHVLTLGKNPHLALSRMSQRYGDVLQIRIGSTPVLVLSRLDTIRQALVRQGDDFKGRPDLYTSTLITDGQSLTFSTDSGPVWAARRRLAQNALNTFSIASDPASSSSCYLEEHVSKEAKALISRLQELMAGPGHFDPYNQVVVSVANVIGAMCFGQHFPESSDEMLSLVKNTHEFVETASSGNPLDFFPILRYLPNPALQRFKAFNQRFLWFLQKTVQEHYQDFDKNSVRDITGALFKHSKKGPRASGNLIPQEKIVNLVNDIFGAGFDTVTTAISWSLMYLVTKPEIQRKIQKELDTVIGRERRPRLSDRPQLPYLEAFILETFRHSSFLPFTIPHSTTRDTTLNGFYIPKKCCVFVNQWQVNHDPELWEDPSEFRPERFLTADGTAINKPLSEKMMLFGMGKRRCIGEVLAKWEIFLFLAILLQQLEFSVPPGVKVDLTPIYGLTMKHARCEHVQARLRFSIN

The assay has as its target Cytochrome P450 1A2 (Homo sapiens) (UniProt P05177). As to the kind of experiment: Cytochrome panel assay with activity outcomes. The note with it: recombinant CYP, pro-luciferin dealkylation, luminescence, p450-cyp1a2; series mostly up to 57.1 µM.
What is called AC50 is the concentration giving half of the maximal activity seen. Regarding `NOCC(=O)O`, the AC50 result is “inactive”.
Take `Cc1cc(C=O)c(C)n1-c1ccc(N2CCCCC2)c([N+](=O)[O-])c1`: the AC50 is 14.1 µM (active).
The same measure, in the same setting: the result for `C#CCOC(=O)NC(/C=C/CCCC)c1ccccc1` (configuration not stated) reads 15.8 µM (active).
Same read-out and setting: the result for `O=C(NCc1ccccc1)c1onc(CSc2ccc(F)cc2)c1C(=O)NCCCN1CCOCC1` reads “inactive”; that for `COC(=O)c1ccccc1NC(=O)CSc1nnc(C(CO)NC(=O)c2ccccc2Cl)n1C` (configuration not stated), “inactive”.
Turning to `COc1ccc(NC(=O)N2CC3(CCN(C(=O)c4ccncc4)CC3)C2)cc1`, the AC50 result was “inactive”.
The same measure, in the same setting: in the case of `Cc1ccccc1C(=O)NNC(=O)c1ccoc1C` it was “inactive”.
Consider `CNc1nc(C)cc(C)c1S(=O)(=O)c1ccc(C)cc1`, for which the AC50 entry is “inactive”.
On the same count and under the same terms, in the case of `O=C(Nc1cccc(F)c1)Nc1ccccn1` it was 2 µM (active).
With `CCOC(=O)c1c(C)[nH]c2ccc3c(c12)CN1CCc2cc(OC)ccc2[C@@H]1O3`, the AC50 was 0.158 µM (active).
Same read-out and setting: in the case of `CN(Cc1cccc2ccccc12)Cc1cccc2ccccc12` it was 3.16 µM (active).
Take `CC(=O)N[C@@H](CC(=O)O)C(=O)O`: the activity, negative = inhibition was -4.66% [at 25.6 µM] (inactive).
Turning to `OCCN(CCO)c1ncnc2nc[nH]c12`, the activity, negative = inhibition is -9.2% [at 11.4 µM] (inactive).
`C#CCCCO/N=C1/C[C@@H](O)[C@@H](O)[C@@H]2[C@@H]3C(=O)N(CCC(=O)OCC)C(=O)[C@H]3CC[C@H]12`: the activity, negative = inhibition was -10.2% [at 11.4 µM] (inactive).
In the case of `CC(=O)N1CCC2(CCN(Cc3ccccc3)CC2)CC1`, the AC50 result was “inactive”.
On the same count and under the same terms, the result for `Cc1cnc(CNc2ncnc3ccc(-c4ccc(N(C)C)cc4)cc23)cn1` reads 1 µM (active).
On the same count and under the same terms, the result for `COc1cc(/C=C/C(=O)N2CCN(CC(O)COc3ccccc3)CC2)cc(OC)c1OC` (configuration not stated) reads “inactive”; that for `CNC(=O)NC(=S)NC(=O)c1ccc(OC)cc1`, 10 µM (active); that for `CC[N+](CC)(CC(=O)Nc1c(C)cccc1C)Cc1ccccc1`, “inactive”.
On to `CCc1cc2c(nc1CC)CCN(CC/C(C)=N/OC[C@@H](O)[C@@H]1O[C@@H]3OC(C)(C)O[C@@H]3[C@H]1O)C2`, for which the activity, negative = inhibition is -14.1% [at 11.4 µM] (inactive).
As for `Cc1ccccc1-c1nc(N(C)C)c2ccccc2n1`, the AC50 was 0.631 µM (active).
As for `CC(C)=CCc1c2c(c3occ(-c4ccc(O)c(O)c4)c(=O)c3c1O)C=CC(C)(C)O2`, the activity, negative = inhibition is -3.01% [at 2.29 µM] (inactive).
Regarding `CCCNC(=O)OC[C@@H]1O[C@H](CCO/N=C(\C)CCN2CCc3nc(CC)c(CC)cc3C2)C=C[C@@H]1Oc1ccc(OC)cc1`, the activity, negative = inhibition is -0.5% [at 11.4 µM] (inactive).
`Cc1cccc(N/C(N)=N/c2nc(C)cc(C)n2)c1`: the AC50 is 12.6 µM (active).
For `CC(=O)N1CC(=O)N(OCc2ccccc2)C1c1ccc(Cl)cc1Cl` (configuration not stated), the AC50 result was “inactive”.
Turning to `COc1ccc(NC(=O)CCNS(=O)(=O)c2ccc3c(c2)c(=O)n(C)c(=O)n3C)cc1`, the AC50 entry was “inactive”.
The same measure, in the same setting: the result for `CCN(CC)S(=O)(=O)c1cccc2c(N(C)C)cccc12` reads 7.08 µM (active); that for `COc1ccc(-n2ncc3c(NCC4CCCO4)ncnc32)cc1` (configuration not stated), 14.1 µM (active).
Turning to `C[C@]12CC[C@H]3c4ccc(O)cc4CC[C@@H]3[C@H]1CC[C@@H]2OC(=O)CCC1CCCC1`, the activity, negative = inhibition is -12.2% [at 11.4 µM] (inactive).
`Cc1c(NC(=O)NC(C)N2C(=O)C3C4C=CC(C4)C3C2=O)c(=O)n(-c2ccccc2)n1C` (configuration not stated): the AC50 result was “inactive”.
The same measure, in the same setting: in the case of `CN(C)C(=O)c1ccc(-c2cncnc2NCCN2CCOCC2)cc1` it was “inactive”; in that of `COc1ccccc1CNC(=O)C1CC(=O)N(C2CCCC2)C1` (configuration not stated), “inactive”; in that of `COc1ccc2[nH]cc(CCNc3nc(-c4ccoc4)nc4ccccc34)c2c1`, 0.398 µM (active).
Regarding `CCn1c(SCC(=O)Nc2ccccc2C(=O)OC)nnc1-c1ccc(N)cc1`, the AC50 is 14.1 µM (active).
With `O=C(CCCc1ccccn1)c1ccccc1`, the AC50 was 5.01 µM (active).
Turning to `COc1cccc2c1C(=O)c1c(O)c3c(c(O)c1C2=O)C[C@@](O)(C(=O)CO)C[C@H]3O[C@H]1C[C@@H](N)[C@H](O)[C@@H](C)O1.[W]`, the activity, negative = inhibition was -11.9% [at 11.4 µM] (inactive).
Regarding `NCCSSCCN`, the AC50 result was “inactive”.
The same measure, in the same setting: in the case of `Cc1ccccc1-c1nc(N2CCNCC2)c2ccccc2n1` it was 5.01 µM (active); in that of `COC(=O)c1ccc(NC(=O)Cn2nc(-c3ccncc3)nc2SCC(=O)Nc2nccs2)cc1`, 11.2 µM (active).
The same measure, in the same setting: in the case of `CCOC(=O)COc1c(C=O)cc(Br)cc1OC` it was 4.47 µM (active); in that of `COC(=O)CSc1nnc(-c2ccccc2OC)n1-c1ccc(C)cc1`, “inactive”.
Still for that read-out and setting: the result for `COC(=O)Nc1nc2ccc(SC(C)C)cc2[nH]1` reads 0.501 µM (active); that for `Cn1nc(C(F)(F)F)c(/C=N/OC(=O)c2ccccc2Cl)c1SCc1ccc(Cl)cc1`, 2.82 µM (active).
As to `Cc1ccc(Nc2nnc(-c3ccc4c(c3)OCO4)o2)c(C)c1`, the AC50 is 2.51 µM (active).
The same measure, in the same setting: in the case of `Cc1ccc(OCCCC(=O)Nc2ccccc2C(F)(F)F)cc1` it was 4.47 µM (active).
Regarding `Cc1ccc(Nc2c([N+](=O)[O-])ccc3c2=NC2(CCCCC2)N=3)cc1`, the AC50 is 15.8 µM (active).
For the compound `COc1ccc(CNc2ccnc(-c3ccc4c(c3)OCO4)n2)c(OC)c1`, the AC50 was 1.26 µM (active).
The same measure, in the same setting: in the case of `COc1ccc2c(c1)Cc1sc(NC(=O)c3ccco3)nc1-2` it was 3.16 µM (active).
In the case of `CCC(=O)Nc1ccccc1C(=O)OCC(=O)c1cccc2ccccc12`, the AC50 was 2.51 µM (active).
`Cc1c(-c2ccc(O)cc2)nn(-c2ccc(O)cc2)c1-c1ccc(OCCN2CCCCC2)cc1`: the AC50 is 12.6 µM (active).
`Cc1c(NC(=O)CN2CCN(c3ccccc3)CC2)c(=O)n(-c2ccccc2)n1C`: the AC50 result was “inactive”.
In the case of `CN(C)c1ccc(N=Cc2nc(-c3ccccc3)oc2O)cc1`, the AC50 is 0.398 µM (active).
Regarding `Cc1ccc(COc2ccc(Br)cc2/C=N/O)cc1`, the AC50 is 1.58 µM (active).
On the same count and under the same terms, the result for `N#Cc1cccc(NC(=O)N2CCC3(CC2)CCN(C(=O)c2ccco2)CC3)c1` reads “inactive”; that for `CN(N=O)C(=O)N[C@H]1[C@@H](O)[C@H](O)[C@H](CO)O[C@@H]1O`, “inactive”; that for `N#CCSc1ncnc2c1cnn2CCO`, 15.8 µM (active).
`N#Cc1ccc(C(c2nnnn2Cc2ccccc2)N2CCCC2)cc1` (configuration not stated): the AC50 result is “inactive”.
For `CCOC(=O)N1CCN(C(=O)CN(C)S(=O)(=O)c2ccc3c(c2)C(C)(C)C(=O)N3C)CC1`, the AC50 result is “inactive”.
Still for that read-out and setting: the result for `Cc1ccc(CS(=O)(=O)CCC(=O)NCCN2CCCC2)cc1` reads “inactive”; that for `CN[C@@H]1[C@H](O[C@@H]2O[C@H](CO)[C@@H](N)[C@H](O)[C@@H]2O)O[C@H]2C[C@@H](N)[C@@H](O[C@H]3[C@@H](O)[C@H](O)[C@H](N)C[C@@H]3N)O[C@H]2[C@H]1O`, “inactive”.
Same read-out and setting: the result for `COCCNC(=O)CSc1ncnc2sccc12` reads “inactive”; that for `Cc1cc(=O)c2c(O)c(O)ccc2o1`, 12.6 µM (active).
